Screening data from PubChem BioAssay.
CHOP inhibitor = inhibitors of CHOP induction in ER stress response; inhibition, % at 10 µM; 3.8% of 220,000 active; CHO-K1 CHOP-promoter luciferase, tunicamycin-induced, 15-18 h;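 active = compounds that reduced the stress-induced luciferase reporter signal by more than about 70% of percent inhibition, limit read from the data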;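 also: 0% = tunicamycin plus vehicle and 100% = wells without tunicamycin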
L major viab = inhibitors of Leishmania major promastigote growth. Leishmania major promastigotes, resazurin fluorescence viability. 9% of 200,000 active. inhibition, % at 10 µM. AID 1063; in the data active = inhibition above about 50%;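 also: promastigotes grown with compound for 44 hours at 28 °C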
RAM inhibit = yeast RAM network inhibition; S. cerevisiae dse1pr::URA3 reporter, 5-FOA growth OD615, 2 d; analog-sensitive cbk1-as2 kinase mutant strain; inhibition, % at 50 µM; 1.8% of 190,000 active;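 active = inhibition above a set limit, 3 SD over mean compound inhibition, cut at about 8.4% in these data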;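 also: 0% = DMSO-only wells with no growth and 100% = 10 µM 1-NA-PP1 full growth; inhibition rescues growth on 5-FOA so higher OD means more RAM inhibition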
WT yeast gro inh = growth inhibition of WT yeast, mitochondrial fusion screen; mitochondrial fusion phenotypic screen, WT strain; inhibition, % at 10 µM; 2.1% of 190,000 active; AID 1362; in the data active = inhibition above about 58%; tested in S. cerevisiae
An asterisk follows results filed as active; nt = no result shown. Rows were chosen to be rich in hits. Some 13% of all compounds tested hit in one or more screens of this group.

SMILES	CHOP inhibitor	L major viab	RAM inhibit	WT yeast gro inh
CN1CCCN(C(=O)c2cc(-c3cccc4ccccc34)nc3ccccc23)CC1	-12	nt	nt	nt
c1ccc(-c2nc(N3CCCCCC3)nc(-n3ccnc3)n2)cc1	15	96*	-2	17
Cc1ccccc1C(=O)NC(=S)Nc1ccc(S(=O)(=O)N(C)c2ccccc2)cc1	77*	100*	4	21
Cc1cccc(C(=O)NC(=S)Nc2ccc(S(=O)(=O)N(C)c3ccccc3)cc2)c1	28	100*	3	41
NC(=O)CC(NC(=O)Cc1ccc(Br)cc1)c1ccc(NCCc2cccc(F)c2)c([N+](=O)[O-])c1 (stereo unspecified)	-2	nt	nt	nt
COc1ccc(CC(=O)Nc2cccc(-c3nnc(-c4ccco4)o3)c2)cc1	59	61*	4	3
Cc1ccc(N2C(=O)[C@@H]3C(C(=O)C(c4ccccc4)c4ccccc4)=NN[C@@H]3C2=O)cc1	21	-6	3	4
CCOCC(=O)Nc1cc(C(=O)Nc2ccc(F)cc2)ccc1Cl	21	-8	1	-9
COc1cc(C(=O)NC(=S)Nc2nccs2)cc(OC)c1OC	3	0	4	12
O=C1C(C2=NC(C(=O)O)C3C(=O)N(c4ccc(Cl)cc4)C(=O)C23)=C(O)c2ccccc21 (stereo unspecified)	-16	-5	0	-3
COc1ccc(Cc2nc(-c3cccs3)no2)cc1	-25	1	1	0
Cc1nc(SCC(=O)Nc2cccnc2Cl)nc(C)c1C	13	-3	0	-15
COc1cc2oc3ccccc3c2cc1N(CC(=O)N(C)C)S(=O)(=O)c1ccc(C)cc1	30	66*	4	-38
COCCN1C=C(C(=O)OC)C(c2ccccc2Cl)C(C(=O)OC)=C1	-12	1	2	-16
CCc1cccc(OCCCCNCCO)c1	4	91*	0	15
Cc1cc2oc(=O)cc(CN3CCN(C/C=C/c4ccccc4)CC3)c2cc1O	43	100*	0	9
O=C(N/N=C/c1ccc[nH]1)c1cc(-c2cccs2)nc2ccccc12	7	26	0	26
CCOC(=S)SCC(=O)N1CCc2ccccc2C1C1C(=O)CCCC1=O (stereo unspecified)	4	-5	0	5
O=C(NCc1cccnc1)c1ccc(COc2ccc(Cl)cc2)cc1	71*	3	-1	29
O=C(NNC(=O)C1CCCO1)c1ccc(F)cc1 (stereo unspecified)	12	-3	1	-8
COc1cccc(OCC(O)CN2CCC(Cc3ccccc3)CC2)c1 (stereo unspecified)	44	95*	0	-2
CCOC(=O)c1c(NC(=O)C2COc3ccccc3O2)sc2c1CC(C)(C)NC2(C)C (stereo unspecified)	9	99*	1	48
COC(=O)C(CO)NC(=O)C(C)NC(=O)CNC(=O)OCc1ccccc1 (stereo unspecified)	-11	-7	1	-16
CC1CCN(C(=O)CCc2ccc(S(=O)(=O)NC(C)(C)C)cc2)CC1	12	-2	2	9
O=C(NCCCN1CCOCC1)c1ccc(CNS(=O)(=O)c2ccc(Br)cc2)cc1	12	0	1	-7
SMILES	CHOP inhibitor	L major viab	RAM inhibit	WT yeast gro inh
COc1ccc(OCC(=O)OC2CCCN(C)C2)cc1 (stereo unspecified)	-10	nt	nt	nt
CCCCNC(=S)N/N=C/c1ccc(OCC(=O)Nc2c(C)cc(C)cc2C)c(OC)c1	50	-1	4	26
O=C(Nc1ccc2ccccc2n1)C1CCCCC1	-17	nt	nt	nt
Cc1cccc(NC(=S)NC2CC3CCCC(C2)N3CC(C)C)c1C (stereo unspecified)	-11	89*	1	1
O=C1OCC(CO)(CO)N=C1NNc1ccc(Cl)c(Cl)c1	-11	100*	-1	68
Cc1ccc(C)c(NC(=O)COc2cccc3c2CCN(Cc2ccccc2C)C3=O)c1	19	3	3	6
Cc1ccc(NC(=S)N(CCCN2CCOCC2)Cc2cccnc2)cc1C	25	64*	0	-10
O=C(Nc1nnc(-c2ccc3c(c2)CCCC3)o1)c1ccc(Cl)cc1Cl	98*	-3	3	75
O=S(=O)(c1ccc(S(=O)(=O)N2CCN(C/C=C/c3ccccc3)CC2)cc1)N1CCCC1	87*	22	0	11
Cc1nn(CC(=O)Nc2ccc3c(c2)nc2n3CCN(C3CCCCC3)C2)c(=O)c2ccccc12	65	72*	0	8
O=C(NC1CCCC1)C(c1ccncc1)N(Cc1ccco1)C(=O)c1ccc(-c2ccccc2)[nH]1 (stereo unspecified)	8	94*	1	-23
CC[C@H](C)[C@@H](C(=O)N1CCNCC1)n1cc([C@@H](N)CO)nn1	26	-4	0	1
Cc1nc(NCCCn2ccnc2)c2oc3ccccc3c2n1	0	88*	1	-28
Clc1ccc(Nc2ncn[nH]2)c(Cl)c1	2	-11	0	20
Cc1cc(Cn2ccnc2)c(C)cc1Cn1ccnc1	12	98*	1	-5
COc1cccc(-c2nn(-c3ccccc3)cc2/C=C(/NC(=O)c2ccccc2)C(=O)O)c1	7	nt	nt	nt
CCN1/C(=C2/SC(=S)NC2=O)Sc2ccccc21	-5	77*	4	2
O=C(Nc1ccc(O)c2c(=O)cc(-c3cccc(Cl)c3)oc12)c1ccccc1Cl	51	nt	nt	nt
O=C(N/N=C/c1cc([N+](=O)[O-])ccc1N1CCCCCC1)c1ccccn1	-11	60*	4	-8
CCOc1ccc(N2C(=O)CC(N(Cc3ccco3)C(C)=O)C2=O)cc1 (stereo unspecified)	0	-3	0	-6
CCOC(=O)c1c(NC(=O)CSc2nnc(CNC(=O)c3ccco3)n2C)sc2c1CCC2	32	17	1	2
Cc1nc(-c2cccc(NC(=O)c3cccs3)c2)cs1	25	5	-1	-9
COc1ccc(N2CCCC2=N)c(OC)c1	-19	nt	nt	nt
CC12CCC(c3c(C(=O)O)nn(-c4ccccc4)c31)C2(C)C (stereo unspecified)	8	-5	0	7
CN1C(=O)S/C(=C/c2cccnc2)C1=O	-2	5	2	-16
SMILES	CHOP inhibitor	L major viab	RAM inhibit	WT yeast gro inh
O=C(CCc1ccccc1)Nc1nnc(-c2cccs2)o1	9	57*	1	3
FC(F)(F)c1cccc(NC(=S)NC2CCCC2)c1	11	74*	0	49
CN(C)CC(O)COC(c1ccc(Cl)cc1)c1ccc(Cl)cc1 (stereo unspecified)	17	99*	0	30
COc1ccc(C(=O)N/N=C/c2ccc(SC)cc2)cc1	-10	-5	0	0
N#C/C(=C\c1coc2ccc(O)cc2c1=O)C(=O)Nc1nc2ccccc2s1	-16	nt	nt	nt
Cc1ccc(S(=O)(=O)c2c(C)cc(C)nc2Cl)c(C)c1	1	101*	1	5
Cc1coc(C)c1C(=O)CC1(O)C(=O)Nc2cc(Cl)cc(Cl)c21 (stereo unspecified)	32	19	1	67*
